Compound activity as filed in PubChem.
Compounds with a hit are over-represented: about 9.2% of the library has one in this group of screens.
NPC1 prom act: activators of NPC1 promoter; Huh7 NPC1 promoter luciferase reporter, 24 h; Potency, µM (series often up to 9.22 µM), for inactives: top-dose activation, actives largely listed as activators; 2.4% of 320,000 active; further: % of control where 0% means no effect; nearly all actives have a fitted effect of over 60% in size
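Stably transfected Huh7 (NPC1 promoter→luciferase), 1500 cells/well in Opti-MEM + 10% FBS, 2 h settle, then compound 24 h at 37 °C. Luminescence after 10 min with Amplite reagent.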
ELG1 DNA repair: blocks ELG1-dependent DNA repair in HEK293T cells. HEK293T ELG1-luciferase reporter, luminescence, 16 h; DNA damage induced by 5-fluorouridine. Potency, µM (top dose mostly 46.1 µM), for the others: at the highest dose activity change, negative = inhibition, actives largely listed as inhibitors. 2.3% of 330,000 active. AID 504467; further: on the % scale 0 is the no-effect control and ±100 the full control effect; nearly all actives have a fitted effect of over 55% in size
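Luminescence from the luciferase reporter, measured 30 min after ONE-Glo reagent at room temperature, was the read-out. Beforehand, 2,000 cells per well were exposed for 16 hr at 37 °C to 5-fluorouridine together with compound or vehicle.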
SMN2 splice up: SMN2 splice variant enhancement; HEK293 SMN2-luciferase splicing reporter, luminescence, 30-36 h; Potency, µM (highest dose often 46.1 µM), inactives show top-dose activity change, positive = activation, usual class: activators; 2.8% of 210,000 active; AID 1458; further: % of control where 0% means no effect; nearly all actives have a fitted effect of over 55% in size
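qHTS luciferase splicing reporter: luminescence rises when SMN2 exon 7 is included in transfected HEK293 cells. Compound exposure lasted 30-36 h at 37C, with 4.5 mM final sodium butyrate as control, followed by a ONE-Glo read.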
Rab9 prom act: activates the Rab9 promoter. AID 485297. Huh7 Rab9 promoter-luciferase reporter, luminescence, 24 h. Potency, µM (doses to about 9.22 µM), inactives show at the top dose activation, negative = inhibition, most hits filed as activators. 2.8% of 320,000 active; further: % of control where 0% means no effect; nearly all actives have a fitted effect of over 60% in size
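Huh7 cells stably carrying Rab9 promoter–luciferase reporter, plated 1500 cells/well, compound added after 2 h and incubated 24 h at 37 °C; luciferase luminescence then read after 10 min with detection reagent.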
FLuc modulator: counter-screen for miR-21 project: firefly luciferase inhibitors or activators; purified FLuc, Km substrates, luminescence inhibition; Potency, µM (highest dose often 57.5 µM), for the others: at the top dose activity change, negative = inhibition, actives largely listed as inhibitors; 6.9% of 360,000 active; AID 588342;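 further: plate controls were vehicle for no effect and reference inhibitor for full effect; nearly all actives have a fitted effect of over 55% in size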
Target sequence (P08659 whole entry, looked up): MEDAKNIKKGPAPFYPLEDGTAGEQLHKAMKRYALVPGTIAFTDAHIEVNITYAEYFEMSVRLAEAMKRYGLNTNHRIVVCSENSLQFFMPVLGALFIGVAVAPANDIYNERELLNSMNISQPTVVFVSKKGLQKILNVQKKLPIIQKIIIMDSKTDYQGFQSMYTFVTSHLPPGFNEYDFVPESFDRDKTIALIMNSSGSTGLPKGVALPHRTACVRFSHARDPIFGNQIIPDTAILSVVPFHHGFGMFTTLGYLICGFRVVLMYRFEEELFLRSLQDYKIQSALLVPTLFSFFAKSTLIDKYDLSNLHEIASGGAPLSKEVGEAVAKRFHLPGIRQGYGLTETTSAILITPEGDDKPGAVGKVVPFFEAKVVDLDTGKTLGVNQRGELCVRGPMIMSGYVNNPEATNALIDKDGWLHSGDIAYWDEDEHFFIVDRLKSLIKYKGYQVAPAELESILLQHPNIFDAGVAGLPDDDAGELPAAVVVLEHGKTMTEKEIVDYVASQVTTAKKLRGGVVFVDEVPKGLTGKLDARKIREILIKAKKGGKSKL
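Purified P. pyralis luciferase, 10 nM final, with Km-level 10 uM D-luciferin and 10 uM ATP in 50 mM Tris acetate pH 7.5, 10 mM Mg acetate, 0.01% Tween-20, 0.05% BSA; 6-point qHTS titration about 60 µM downward; luminescence read.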
ELG1 genotoxic: inducers of genotoxicity in HEK293T ELG1-luciferase cells; HEK293T ELG1-luciferase reporter, luminescence, 16 h; Potency, µM (top dose mostly 46 µM), for inactives: at the top dose activity change, positive = activation, usual class: activators; 1.3% of 330,000 active; AID 504466; further: % of control where 0% means no effect; nearly all actives have a fitted effect of over 60% in size
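Genotoxicity was scored as increased ELG1-luciferase reporter signal, measured by ONE-Glo luminescence (30 min, room temperature). Compound or vehicle exposure of the HEK293T reporter cells lasted 16 hr at 37°C.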
* = called active by the depositor; ? = inconclusive; / = no result given; [ ] = remark or other dose. The call rests on the fitted dose curve; in most records, active means well fitted curve in the direction sought with a large enough effect; inconclusive means small, poorly fitted or top-dose-only effect, or another doubt; inactive means no such curve, though single readings can be large; an effect the other way counts as inactive or inconclusive. Potency means the concentration at half of the fitted maximal effect.

SMILES	NPC1 prom act	ELG1 DNA repair	SMN2 splice up	Rab9 prom act	FLuc modulator	ELG1 genotoxic
COc1ccccc1C(=O)NCC(=O)OCc1csc(-c2ccccc2)n1	1%	?	?	11%	-14%	6%
COc1cccc(NC(=O)c2ccc(C(=O)c3ccccc3)o2)c1	?	?	20µM*	?	6.7µM*	0%
OCC[C@@H]1C[C@H](O)[C@@H](O)[C@@]2(CCc3ccccc3CO2)O1	-1%	23%	/	1%	2%	4%
Cc1ccc(OCC(=O)N2CCCCCCC2)cc1C	17%	?	/	?	?	10%
CCOc1ccc2nc(NC(=O)c3cccnc3)sc2c1	1.6µM*	?	7.9µM*	0.89µM*	1.5µM*	?
CCCC1=C(C(=O)OCC)C(c2cc(Cl)cc(OC)c2OCc2ccccc2)NC(=O)N1 (stereo not drawn)	-4%	-10%	3%	9%	2%	-7%
CC(C)(C)c1ccc(O)c(CN(Cc2c(O)ccc3ccccc23)C2CCCCC2)c1	/	/	-2%[9.22 µM]	/	/	/
CC(Oc1ccc(F)cc1)C(=O)N1CCC(c2nc3ccccc3s2)CC1 (stereo not drawn)	/	/	/	/	-10%	/
COC(=O)C1=NNC2(C)C(=O)N(c3ccc(C)cc3)C(=O)C12 (stereo not drawn)	-4%	0%	/	-3%	3%	0%
O=C(NCc1ccccn1)c1cc(-c2ccc(Br)cc2)nc2ccccc12	-2%	?	18%	-5%	?	-15%
CCS(=O)(=O)c1nc(S(=O)(=O)c2ccc(C)cc2)c(NCC(C)C)s1	/	/	1%	/	4%	/
NS(=O)(=O)c1ccc2nc(NC(=O)c3ccc(Br)o3)sc2c1	?	?	18µM*	?	9.5µM*	?
CC(C)(C)c1ccc(C(=O)c2c[nH]c(C(=O)NCc3cccnc3)c2)cc1	17%	-20%	-6%	24%	7.6µM*	-5%
COc1ccc2[nH]c(C(=O)N/N=C/c3ccc(OC)c(O)c3)cc2c1	-15%	?	/	-11%	5.4µM*	11%
CCCN1C(=O)/C(=C/c2ccc(N3CCOCC3)cc2)NC1=S	0%	-22%	-31%	1%	?	-4%
CC(C)c1ccc(C(=O)NNC(=O)C2CC=CCC2C(=O)O)cc1 (stereo not drawn)	23%	?	?	29%	17µM*	11%
CCCOc1ccc2[nH]c(C(=O)N/N=C/c3cc(OC)c(OC)c(OC)c3)cc2c1	11%	?	/	14%	13µM*	-6%
Cc1c(NC(=O)CSc2ccc(Cl)cc2)cccc1-c1nc2ncccc2o1	-6%	9.2µM*	-36%	5%	-3%	-6%
Cc1occc1C(=O)N/N=C/c1c[nH]c2ccccc12	?	?	5%	?	13µM*	?
O=C(Cc1ccccc1F)Nc1cc(S(=O)(=O)N2CCOCC2)ccc1N1CCCC1	/	6%	/	/	/	1%
Cc1nc(-c2ccc(NS(=O)(=O)c3ccccc3)cc2)cs1	1%	0%	7%	-3%	-16%	0%
Cc1c(/C=C/C(=O)c2ccccc2)cnn1C	?	?	?	?	4.8µM*	?
CC(=O)COc1ccc2c3c(c(=O)oc2c1)CCCC3	3%	?	-19%	-3%	-2%	29%
O=S(=O)(c1ccc2nc(-c3ccco3)c(-c3ccco3)nc2c1)N1CCOCC1	0%	16µM*	-17%	5%	?	-6%
COC(=O)[C@H](Cc1ccccc1)NC(=O)O[C@@H]1C(=O)c2cc(OC)ccc2O[C@H]1c1ccc(OC)c(Br)c1	0%	2.9µM*	1%	-3%	-9%	1%
SMILES	NPC1 prom act	ELG1 DNA repair	SMN2 splice up	Rab9 prom act	FLuc modulator	ELG1 genotoxic
CCCn1c(/N=C/c2c[nH]c3ccccc23)nc2ccccc21	3%	2%	-17%	0%	2.7µM*	-1%
Nc1nc2ccc(S(=O)(=O)c3ccc4nc(N)sc4c3)cc2s1	-2%	22%	-12%	4%	11%	-3%
O=C(Nc1cccc(-c2ccc(N3CCOCC3)nn2)c1)c1ccccc1	2.8µM*	0%	/	?	2.7µM*	?
CC(C)(C)c1ccc(-c2n[nH]c(=S)n2/N=C/c2ccncc2)cc1	12%	0%	19%	25%	11µM*	2%
COc1cccc(C(=O)Nc2cccc3ccccc23)c1	0%	6%	/	6%	-15%	4%
Cc1ccc2nc(SCC(=O)c3ccc(O)cc3O)[nH]c2c1	?	?	/	3.2µM*	8.5µM*	?
Cc1ccc(-c2cc(C(=O)NCc3ccccn3)c3ccccc3n2)cc1	1%	?	?	25%	4.3µM*	-2%
COc1ccc(NC(=O)Nc2ccccc2F)cc1	0.56µM*	?	11µM*	0.45µM*	3.4µM*	2.6µM*
Cc1cc(OCC(=O)Nc2ccccc2C)no1	-1%	?	/	-10%	/	2%
C=CC[C@H](CC(=O)NCCO)C(=O)N[C@H](COC(=O)[C@@H](CC=C)Cc1ccc(F)cc1)Cc1ccccc1	/	?	/	/	/	-7%
COc1ccc2c(c1)CCc1c-2n[nH]c1C(=O)O	-1%	22%	13%	9%	11µM*	2%
Cc1ccccc1OCCSc1nnc(-c2ccc([N+](=O)[O-])cc2)o1	/	/	/	/	-6%	/
COc1ccc(-c2cnc[nH]2)cc1	5%	2%	21%	2%	-20%	0%
CCCCCCc1cc2cc(C(=O)Nc3ccc(OC)cc3)c(=O)oc2cc1O	-8%	?	-16%[1.84 µM]	-18%	3%	-4%
CC1CN(C(=O)c2cccc(C(=O)N3CC(C)OC(C)C3)c2)CC(C)O1 (stereo not drawn)	-6%	1%	-22%	-5%	4%	3%
CSc1nc2ccc(NC(=O)c3ccc(Cl)s3)cc2s1	2µM*	?	/	2.8µM*	1.9µM*	?
O=c1oc2ccccc2cc1-c1cn2cc(Cc3ccc(Cl)cc3)sc2n1	/	/	-2%	/	-1%	/
O=C1NN(c2cccc(Br)c2)C(=O)/C1=C/c1cccs1	-1%	-10%	/	5%	9.5µM*	-1%
Cc1ccc(C)c(NC(=O)c2ccc3ccccc3n2)c1	4µM*	?	14µM*	2µM*	0.85µM*	?
Cc1cc(N2C(=O)C(O)=C(C(=O)c3ccco3)C2c2ccccc2F)no1 (stereo not drawn)	-5%	?	/	-3%	8%	-10%
Cc1ccc(O)c(NC(=O)c2cc(-c3ccc4c(c3)OCO4)on2)c1	/	/	17%	/	?	/
Cc1cc2nc(N)sc2cc1C	/	/	?	/	9.5µM*	/
O=C(COc1ccc(F)cc1Br)NCc1ccccn1	/	/	-7%	/	?	/
